PAFAH1B2 inh – inhibitors of human PAFAH1B2; P68402; recombinant PAFAH1B2, FP-rhodamine activity probe, fluorescence polarization; inhibition, % at 3.39 µM; actives 1.2% (n = 340,000); AID 492953;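 active means inhibition above the mean of all tested compounds plus 3 SD, cut at about 24% in these data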;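 further: 0% = enzyme with DMSO and 100% = wells lacking PAFAH1B2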
pPAFAH inh – pPAFAH (human) enzyme inhibition. Q13093. recombinant pPAFAH, FP-rhodamine probe fluorescence polarization. inhibition, % at 3.39 µM. actives 1.5% (n = 330,000);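 active means inhibition above the mean inhibition across the screen plus 3 SD, cut at about 25% in these data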;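 further: inhibitors block binding of the rhodamine activity-based probe so polarization drops; 0% = enzyme with DMSO and 100% = wells lacking pPAFAH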
Target sequence (Q13093 whole entry, looked up): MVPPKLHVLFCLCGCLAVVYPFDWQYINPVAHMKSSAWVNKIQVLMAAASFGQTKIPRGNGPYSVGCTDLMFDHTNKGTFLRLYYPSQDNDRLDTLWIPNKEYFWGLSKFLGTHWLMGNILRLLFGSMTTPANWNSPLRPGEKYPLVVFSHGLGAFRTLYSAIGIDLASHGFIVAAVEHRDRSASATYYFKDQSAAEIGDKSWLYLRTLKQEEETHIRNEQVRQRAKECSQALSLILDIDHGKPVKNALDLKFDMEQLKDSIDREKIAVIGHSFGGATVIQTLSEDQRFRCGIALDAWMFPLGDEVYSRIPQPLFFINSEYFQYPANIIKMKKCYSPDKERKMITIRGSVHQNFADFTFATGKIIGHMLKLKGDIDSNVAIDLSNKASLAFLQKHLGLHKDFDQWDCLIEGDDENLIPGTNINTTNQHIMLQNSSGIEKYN
M18AAP inhibitor – PfM18AAP enzyme inhibition; recombinant PfM18AAP, H-Glu-NHMec fluorogenic cleavage; inhibition, % at 7.35 µM; actives 1.2% (n = 290,000);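 active means inhibition above the campaign mean inhibition over all tested compounds plus 3 SD, cut at about 28% in these data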;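 further: 0% = plate median of test compound wells and 100% = 2 mM ZnCl2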
Pemphigus Ab inh – inhibitors of pemphigus antibody binding to human desmoglein-3; P32926; actives 0.48% (n = 310,000); binding (percent of control), % at 10 µM; DSG3-coupled beads, scFv-anti-DSG3-GFP binding, flow cytometry; stronger effect = lower value;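 active means binding more than 3 SD below its plate's average and above zero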;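 further: hits lower antibody fragment binding to DSG3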
PAFAH2 inh – PAFAH2 (human) inhibition | inhibition, % at 3.39 µM | recombinant PAFAH2, FP-rhodamine activity probe, fluorescence polarization | actives 0.99% (n = 340,000) | Q99487;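 active means inhibition above the mean over all tested compounds plus 3 SD, cut at about 30% in these data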;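 further: inhibitors block probe labeling of enzyme so polarization drops; 0% = enzyme with DMSO and 100% = wells lacking PAFAH2 protein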
PAFAH1B3 inh – blocks human PAF acetylhydrolase 1B catalytic subunit 3 | Q15102 | recombinant PAFAH1B3, FP-rhodamine probe, fluorescence polarization | inhibition, % at 3.39 µM | actives 0.28% (n = 340,000) | AID 492972;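 active means inhibition above the screen-wide average of all tested compounds plus 3 SD, cut at about 25% in these data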;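 further: 0% = enzyme with DMSO only and 100% = wells lacking PAFAH1B3 protein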
Starred values were filed as active, the others as inactive. Compounds with a hit are over-represented: about 3.8% of the library has one in this group of screens.

Screening NC(=O)COC(=O)C12CC3CC(CC(O)(C3)C1)C2 returned PAFAH1B2 inh 3, pPAFAH inh 4, M18AAP inhibitor 0, Pemphigus Ab inh 103, PAFAH2 inh 9 and PAFAH1B3 inh 5.
Screening COc1ccc(-c2coc3c(C)c4oc(=O)c(CCC(=O)O)c(C)c4cc23)cc1 returned PAFAH1B2 inh 4, pPAFAH inh 25*, M18AAP inhibitor -4, Pemphigus Ab inh 116, PAFAH2 inh 7 and PAFAH1B3 inh 5.
`N#C/C(=C\c1ccc(/C=C(/C#N)c2nn(CCO)c(N)c2C#N)cc1)c1nn(CCO)c(N)c1C#N` gave PAFAH1B2 inh -5, pPAFAH inh 2, M18AAP inhibitor -5, Pemphigus Ab inh 86*, PAFAH2 inh -14 and PAFAH1B3 inh -6.
Screening Nc1ccc(C(=O)N/N=C\C=C\c2ccc([N+](=O)[O-])cc2)cc1 returned PAFAH1B2 inh 3, pPAFAH inh 3, M18AAP inhibitor 4, Pemphigus Ab inh 44*, PAFAH2 inh 0 and PAFAH1B3 inh 15.
CCc1ccc(OCC(=O)OCC(=O)NC2CCCC(C)C2C)cc1 (stereo unspecified) was read as PAFAH1B2 inh 7, pPAFAH inh 8, Pemphigus Ab inh 94, PAFAH2 inh 7 and PAFAH1B3 inh 10.
Screening CS(=O)(=O)N(CC(=O)NCCSc1ccccc1)c1ccc2c(c1)OCO2 returned PAFAH1B2 inh 4, pPAFAH inh 5, M18AAP inhibitor 0, Pemphigus Ab inh 108, PAFAH2 inh 6 and PAFAH1B3 inh 4.
`COC(=O)[C@]1(C)N[C@H](CN(C)C(=O)Nc2ccc(OC)cc2)[C@@H]2C(=O)N(C)C(=O)[C@@H]21` gave PAFAH1B2 inh 6, pPAFAH inh 6, Pemphigus Ab inh 80*, PAFAH2 inh -3 and PAFAH1B3 inh 7.
For O=C(NCCc1ccc(Cl)cc1Cl)c1ccc2nc[nH]c2c1 the results were PAFAH1B2 inh 29*, pPAFAH inh -2, M18AAP inhibitor -1, Pemphigus Ab inh 101, PAFAH2 inh -1 and PAFAH1B3 inh 10.
Screening COC(=O)C1=CN(C(C)c2ccccc2)C=C(C(=O)OC)C1c1cc(OC)c(OC)c(OC)c1 (stereo unspecified) returned PAFAH1B2 inh 28*, pPAFAH inh -3, M18AAP inhibitor -6, Pemphigus Ab inh 112, PAFAH2 inh 4 and PAFAH1B3 inh 12.
For CCCCS(=O)CC(CS(=O)CCCC)OC(=O)c1ccc(C)cc1 (stereo unspecified) the results were PAFAH1B2 inh 2, pPAFAH inh 2, M18AAP inhibitor 0, Pemphigus Ab inh 45*, PAFAH2 inh 0 and PAFAH1B3 inh 0.
O=C(CN1CCN(S(=O)(=O)c2ccc(Br)cc2)CC1)N/N=C/c1ccco1 was read as PAFAH1B2 inh 30*, pPAFAH inh 4, M18AAP inhibitor -7, Pemphigus Ab inh 104, PAFAH2 inh 13 and PAFAH1B3 inh 4.
O=C(c1ccc(CS(=O)c2ccccc2Cl)o1)N1CCN(C2CCCCC2)CC1 (stereo unspecified) was read as Pemphigus Ab inh 105.
Cc1ccc(-c2nc(=O)[nH]c3ccccc23)cc1 was read as PAFAH1B2 inh 3, pPAFAH inh -6, M18AAP inhibitor 0, Pemphigus Ab inh 108, PAFAH2 inh 2 and PAFAH1B3 inh 9.
`CCCc1cc2c(OC(=O)CC)c(-c3ccc(C(=O)OCC)o3)c(=O)oc2cc1OC` gave PAFAH1B2 inh 19, pPAFAH inh 18, M18AAP inhibitor -2, Pemphigus Ab inh 96, PAFAH2 inh 67* and PAFAH1B3 inh 60*.
For Cc1ccc(SC/C(O)=C(\C#N)c2nc3ccccc3s2)cc1 the results were PAFAH1B2 inh 29*, pPAFAH inh 24, M18AAP inhibitor 8, Pemphigus Ab inh 101, PAFAH2 inh 24 and PAFAH1B3 inh 5.
O=C(c1cncc(Br)c1)N1CCN(S(=O)(=O)c2ccc(Cl)cc2)CC1 was read as PAFAH1B2 inh 25*, pPAFAH inh 3, M18AAP inhibitor -4, Pemphigus Ab inh 118, PAFAH2 inh 7 and PAFAH1B3 inh 12.
`CCOc1ccc(N2CC(C(=O)NCc3ccccc3)CC2=O)cc1` (stereo unspecified) gave PAFAH1B2 inh 0, pPAFAH inh -3, M18AAP inhibitor -3, Pemphigus Ab inh 98, PAFAH2 inh -1 and PAFAH1B3 inh 9.
For Cc1ccnc(NS(=O)(=O)c2ccc(NC(=O)Cc3cccs3)cc2)n1 the results were PAFAH1B2 inh 4, pPAFAH inh 34*, M18AAP inhibitor 6, Pemphigus Ab inh 95, PAFAH2 inh 15 and PAFAH1B3 inh 9.

Screening data (PubChem)
